Source: PubChem BioAssay (EPA / NIEHS)
Calls of active or inactive are those of the source. Rule for the calls: active = hit-call score of the fitted dose curve at least 0.9, where 1 is the maximum; inactive = score below 0.9.

Assays:
Settings in all cases: mRNA level, 48 h; actives raise or lower the signal
[1] = read-out: CYP4A11 (gene 1579); assay: LTEA_HepaRG_CYP4A11: Life Technologies and Expression Analysis (LTEA) Assay for CYP4A11 using HepaRG (AID 2283486)
How it was run: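 HepaRG, 48 h chem exposure, 8 conc (100 uM top, half-log), 0.5% DMSO vehicle; qRT-PCR readout, housekeeping-gene normalized; bidirectional curve fit vs DMSO baseline.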

[2] = read-out: Cytochrome P450 3A4 (Homo sapiens) (UniProt P08684); assay: LTEA_HepaRG_CYP3A4: Life Technologies and Expression Analysis (LTEA) Assay for CYP3A4 using HepaRG (AID 2283487)
How it was run: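 Differentiated HepaRG cells in serum-free induction medium exposed in duplicate for 48 h to 8 half-log concentrations up to 100 uM in 0.5% DMSO. CYP3A4 mRNA measured by qRT-PCR normalized to ACTB, GAPDH and POLR2A; bidirectional fit versus DMSO.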

[3] = read-out: DNA damage-inducible transcript 3 (DDIT3), DDIT3 (gene 1649); assay: LTEA_HepaRG_DDIT3: Life Technologies and Expression Analysis (LTEA) Assay for DNA damage-inducible transcript 3 (DDIT3) using HepaRG (AID 2283488)
How it was run: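 Differentiated human HepaRG cells in serum-free induction medium were exposed in duplicate for 48 h to 8 concentrations (top 100 uM, half-log steps, 0.5% DMSO). DDIT3 mRNA measured by TaqMan qRT-PCR, normalized to ACTB/GAPDH/POLR2A; bidirectional fit versus DMSO.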

[4] = read-out: Pro-epidermal growth factor (Homo sapiens) (UniProt P01133); assay: LTEA_HepaRG_EGF: Life Technologies and Expression Analysis (LTEA) Assay for Epidermal growth factor (EGF) using HepaRG (AID 2283489)
How it was run: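 HepaRG, 48 h dosing, 100 uM top, half-log x8, 0.5% DMSO. Readout: TaqMan qRT-PCR (Fluidigm array), housekeeping-normalized. Gain or loss of signal fit vs DMSO.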

[5] = read-out: Early growth response protein 1 (EGR1) transcription factor, EGR1 (gene 1958); assay: LTEA_HepaRG_EGR1: Life Technologies and Expression Analysis (LTEA) Assay for Early growth response protein 1 (EGR1) transcription factor using HepaRG (AID 2283490)
How it was run: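 Differentiated HepaRG cells in serum-free induction medium exposed 48 hours, duplicate, to 8 half-log concentrations up to 100 uM in 0.5% DMSO. EGR1 mRNA measured by TaqMan qRT-PCR, normalized to ACTB, GAPDH, POLR2A; bidirectional fit versus DMSO.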

[6] = read-out: Ezrin (EZR), EZR (gene 7430); assay: LTEA_HepaRG_EZR: Life Technologies and Expression Analysis (LTEA) Assay for Ezrin (EZR) using HepaRG (AID 2283491)
How it was run: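 Differentiated human HepaRG cells, 48 h after plating, were exposed in serum-free induction medium for 48 hours to eight half-log concentrations up to 100 uM in 0.5% DMSO. EZR mRNA was measured by TaqMan qRT-PCR, normalized to ACTB, GAPDH and POLR2A, and fitted bidirectionally against DMSO.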

[7] = read-out: Cytochrome P450 3A7 (Homo sapiens) (UniProt P24462); assay: LTEA_HepaRG_CYP3A7: Life Technologies and Expression Analysis (LTEA) Assay for CYP3A7 using HepaRG (AID 2283492)
How it was run: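 Human HepaRG liver cells, 48 h post-plating, switched to serum-free induction medium and exposed in duplicate for 48 h. Dosing: 100 uM top, half-log dilutions, 8 points, 0.5% DMSO vehicle. Read-out: CYP3A7 mRNA, gain or loss fitted against DMSO baseline.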

[8] = read-out: CYP3A5 (gene 1577); assay: LTEA_HepaRG_CYP3A5: Life Technologies and Expression Analysis (LTEA) Assay for CYP3A5 using HepaRG (AID 2283493)
How it was run: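 Differentiated HepaRG cells in serum-free induction medium were dosed 48 h with test chemicals (8-point half-log series, top 100 uM, 0.5% DMSO, duplicate). CYP3A5 mRNA measured by qRT-PCR, normalized to ACTB, GAPDH, POLR2A; bidirectional fit versus DMSO.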

[9] = read-out: Fatty Acid-Binding Protein 1 (FABP1), FABP1 (gene 2168); assay: LTEA_HepaRG_FABP1: Life Technologies and Expression Analysis (LTEA) Assay for Fatty Acid-Binding Protein 1 (FABP1) using HepaRG (AID 2283494)
How it was run: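 Differentiated human HepaRG cells exposed 48 h in serum-free induction medium to eight half-log concentrations up to 100 uM (0.5% DMSO), duplicate. FABP1 mRNA by qRT-PCR, normalised to ACTB, GAPDH, POLR2A; bidirectional fitting against DMSO.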

[10] = read-out: Cytochrome P450 4A22 (Homo sapiens) (UniProt Q5TCH4); assay: LTEA_HepaRG_CYP4A22: Life Technologies and Expression Analysis (LTEA) Assay for Cytochrome P450 4A22 (CYP4A22) using HepaRG (AID 2283495)
How it was run: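 Readout is CYP4A22 transcript induction or loss, quantified by qRT-PCR and normalized to ACTB, GAPDH and POLR2A. Human HepaRG cells receive test chemicals for 48 h at eight half-log concentrations from 100 uM in 0.5% DMSO.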

[11] = read-out: Cytochrome P450 7A1 (Homo sapiens) (UniProt P22680); assay: LTEA_HepaRG_CYP7A1: Life Technologies and Expression Analysis (LTEA) Assay for Cytochrome P450 7A1 (CYP7A1) using HepaRG (AID 2283496)
How it was run: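 Gene expression endpoint in human HepaRG liver cells treated for 48 h with test chemicals (up to 100 uM, 0.5% DMSO). Values come from bidirectional concentration-response fitting versus DMSO.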

[12] = read-out: Glutathione S-Transferase (GSTA2), GSTA2 (gene 2939); assay: LTEA_HepaRG_GSTA2: Life Technologies and Expression Analysis (LTEA) Assay for Glutathione S-Transferase (GSTA2) using HepaRG (AID 2283497)
How it was run: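 Differentiated human HepaRG cells were exposed in duplicate for 48 h in serum-free induction medium, 8 points from 100 uM top in half-log steps, 0.5% DMSO. GSTA2 mRNA was measured by TaqMan qRT-PCR, normalized to ACTB, GAPDH and POLR2A; bidirectional fit versus DMSO.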

[13] = read-out: Glutamate-cysteine ligase catalytic (GCLC), GCLC (gene 2729); assay: LTEA_HepaRG_GCLC: Life Technologies and Expression Analysis (LTEA) Assay for Glutamate-cysteine ligase catalytic (GCLC) using HepaRG (AID 2283498)
How it was run: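 Differentiated HepaRG cells exposed 48 h in serum-free induction medium, eight-point half-log series topping at 100 uM in 0.5% DMSO, duplicates. GCLC mRNA by qRT-PCR normalized to ACTB, GAPDH and POLR2A, fitted bidirectionally versus DMSO.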

[14] = read-out: growth arrest and DNA damage 45 (GADD45G), GADD45G (gene 10912); assay: LTEA_HepaRG_GADD45G: Life Technologies and Expression Analysis (LTEA) Assay for growth arrest and DNA damage 45 (GADD45G) using HepaRG (AID 2283499)
How it was run: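 Gain or loss of GADD45G mRNA, quantified by TaqMan qRT-PCR against three housekeeping genes, is fitted in both directions relative to 0.5% DMSO. Human HepaRG cultures receive test chemical for 48 h at up to 100 uM.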

[15] = read-out: Glutamate-cysteine ligase regulatory (GCLM), GCLM (gene 2730); assay: LTEA_HepaRG_GCLM: Life Technologies and Expression Analysis (LTEA) Assay for Glutamate-cysteine ligase regulatory (GCLM) using HepaRG (AID 2283500)
How it was run: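 Differentiated human HepaRG cells exposed 48 h in serum-free induction medium to 8-point half-log concentrations (top 100 uM, 0.5% DMSO), in duplicate. GCLM mRNA quantified by qRT-PCR, normalized to ACTB, GAPDH, POLR2A; bidirectional fitting versus DMSO.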

[16] = read-out: Glutathione S-transferase M3 (GSTM3), GSTM3 (gene 2947); assay: LTEA_HepaRG_GSTM3: Life Technologies and Expression Analysis (LTEA) Assay for Glutathione S-transferase M3 (GSTM3) using HepaRG (AID 2283501)
How it was run: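 HepaRG, plated 48 h, then serum-free induction medium; test chemical 48 h, duplicate; 100 uM top, half-log x8, 0.5% DMSO. Read-out: GSTM3 mRNA (TaqMan qRT-PCR, Fluidigm array). Bidirectional fit vs DMSO.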

[17] = read-out: Heat shock 70 kDa protein 1 (HSPA1A), gene 3303; assay: LTEA_HepaRG_HSPA1A: Life Technologies and Expression Analysis (LTEA) Assay for Heat shock 70 kDa protein 1 (HSPA1A) using HepaRG (AID 2283502)
How it was run: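 Differentiated human HepaRG cells in serum-free induction medium were exposed in duplicate for 48 h to eight concentrations (top 100 uM, half-log steps, 0.5% DMSO). HSPA1A mRNA was quantified by qRT-PCR, normalized to ACTB, GAPDH and POLR2A, and fitted bidirectionally against DMSO.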

[18] = read-out: Hypoxia-inducible factor 1-alpha (Homo sapiens) (UniProt Q16665); assay: LTEA_HepaRG_HIF1A: Life Technologies and Expression Analysis (LTEA) Assay for Hypoxia-inducible factor 1 (HIF1A) Trancription factor using HepaRG (AID 2283503)
How it was run: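 HepaRG, 48 h exposure, 8-pt half-log series from 100 uM, 0.5% DMSO vehicle, duplicates. Readout: HIF1A transcript by qRT-PCR (Fluidigm array), housekeeping-normalised. Bidirectional curve fit vs DMSO baseline.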

[19] = read-out: 3-Hydroxy-3-Methylglutaryl-CoA Synthase 2 (HMGCS2), HMGCS2 (gene 3158); assay: LTEA_HepaRG_HMGCS2: Life Technologies and Expression Analysis (LTEA) Assay for 3-Hydroxy-3-Methylglutaryl-CoA Synthase 2 (HMGCS2) using HepaRG (AID 2283504)
How it was run: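 HepaRG, plated 48 h then switched to serum-free induction media; cmpd 8-pt, max 100 uM, 1/2-log, 0.5% DMSO, n=2, 48 h. HMGCS2 mRNA by Fluidigm TaqMan qRT-PCR, ACTB/GAPDH/POLR2A norm; bidirectional fit vs DMSO.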

[20] = read-out: HGF (gene 3082); assay: LTEA_HepaRG_HGF: Life Technologies and Expression Analysis (LTEA) Assay for Hepatocyte Growth Facto (HGF) using HepaRG (AID 2283505)
How it was run: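 Read-out is HGF transcript level by qRT-PCR, normalized to three housekeeping genes, fitted bidirectionally against 0.5% DMSO vehicle. Human HepaRG cells received test chemicals for 48 h at up to 100 uM.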

Measured: AC50

Cytochrome P450 3A7 (Homo sapiens), sequence (P24462 whole entry, looked up): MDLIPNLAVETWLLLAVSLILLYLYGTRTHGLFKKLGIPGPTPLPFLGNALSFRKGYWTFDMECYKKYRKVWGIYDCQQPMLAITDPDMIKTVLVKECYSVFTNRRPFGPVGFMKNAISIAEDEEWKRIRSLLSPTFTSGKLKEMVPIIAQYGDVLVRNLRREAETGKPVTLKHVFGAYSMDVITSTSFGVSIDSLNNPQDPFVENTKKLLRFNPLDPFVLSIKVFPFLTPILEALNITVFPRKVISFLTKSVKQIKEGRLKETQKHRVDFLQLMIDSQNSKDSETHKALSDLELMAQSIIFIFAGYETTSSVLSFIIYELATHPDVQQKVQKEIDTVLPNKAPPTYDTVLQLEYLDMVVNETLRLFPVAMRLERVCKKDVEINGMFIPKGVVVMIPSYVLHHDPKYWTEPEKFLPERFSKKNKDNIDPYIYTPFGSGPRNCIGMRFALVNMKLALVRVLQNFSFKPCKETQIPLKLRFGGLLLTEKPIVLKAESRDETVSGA
Cytochrome P450 3A4 (Homo sapiens), sequence (P08684 whole entry, looked up): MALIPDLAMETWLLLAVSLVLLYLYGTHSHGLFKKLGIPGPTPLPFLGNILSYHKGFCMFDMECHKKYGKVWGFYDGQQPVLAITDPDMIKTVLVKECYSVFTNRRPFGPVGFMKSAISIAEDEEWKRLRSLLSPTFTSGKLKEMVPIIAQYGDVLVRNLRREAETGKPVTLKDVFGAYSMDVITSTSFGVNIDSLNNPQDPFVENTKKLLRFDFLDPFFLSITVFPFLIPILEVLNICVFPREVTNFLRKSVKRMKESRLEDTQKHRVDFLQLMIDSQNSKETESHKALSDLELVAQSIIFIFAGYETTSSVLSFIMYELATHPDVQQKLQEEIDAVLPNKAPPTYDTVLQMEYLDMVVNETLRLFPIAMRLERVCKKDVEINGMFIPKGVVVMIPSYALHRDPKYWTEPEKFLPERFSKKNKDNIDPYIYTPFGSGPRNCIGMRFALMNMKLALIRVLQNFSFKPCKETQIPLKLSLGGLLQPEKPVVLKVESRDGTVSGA
Hypoxia-inducible factor 1-alpha (Homo sapiens), sequence (Q16665 whole entry, looked up): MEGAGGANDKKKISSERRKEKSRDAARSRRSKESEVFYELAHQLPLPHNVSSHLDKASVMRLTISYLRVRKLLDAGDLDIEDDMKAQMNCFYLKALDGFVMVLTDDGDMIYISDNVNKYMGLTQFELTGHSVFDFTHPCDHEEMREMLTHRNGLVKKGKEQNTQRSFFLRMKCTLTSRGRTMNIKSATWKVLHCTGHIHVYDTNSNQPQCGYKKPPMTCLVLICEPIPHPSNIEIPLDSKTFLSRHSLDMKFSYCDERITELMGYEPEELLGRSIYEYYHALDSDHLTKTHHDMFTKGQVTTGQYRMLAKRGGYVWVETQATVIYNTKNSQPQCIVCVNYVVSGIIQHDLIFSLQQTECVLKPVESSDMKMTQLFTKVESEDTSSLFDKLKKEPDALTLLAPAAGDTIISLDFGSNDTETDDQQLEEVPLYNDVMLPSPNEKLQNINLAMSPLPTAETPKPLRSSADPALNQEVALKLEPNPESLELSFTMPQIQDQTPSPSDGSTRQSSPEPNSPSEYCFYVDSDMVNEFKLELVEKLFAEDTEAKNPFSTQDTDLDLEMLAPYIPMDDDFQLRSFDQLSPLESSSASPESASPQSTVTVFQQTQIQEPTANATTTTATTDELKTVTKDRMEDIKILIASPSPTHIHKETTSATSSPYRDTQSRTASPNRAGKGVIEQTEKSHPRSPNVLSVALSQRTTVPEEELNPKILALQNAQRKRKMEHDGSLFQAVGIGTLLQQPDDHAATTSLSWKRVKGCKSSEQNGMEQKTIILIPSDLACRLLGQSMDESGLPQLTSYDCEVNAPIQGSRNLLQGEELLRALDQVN

O=C(Nc1ccccc1)c1ccccc1I
active: [9] 21.7 µM | [11] 28.9 µM | [13] 29.2 µM | [14] 10.3 µM | [15] 50 µM
inactive: all other assays above

O=C(N[C@H](c1ccccc1)[C@@H]1CN2CCC1CC2)c1c(Cl)ccc(C(F)(F)F)c1Cl
active: [1] 35.4 µM | [2] 81.2 µM | [3] 36.3 µM | [4] 73.1 µM | [5] 87.5 µM | [6] 2.42 µM | [7] 76.2 µM | [9] 85.1 µM | [10] 14.6 µM | [11] 80.1 µM | [12] 73.7 µM | [14] 21.4 µM | [17] 73.8 µM | [19] 72.8 µM
inactive: [8] | [13] | [15] | [16] | [18] | [20]

Nc1ccc([N+](=O)[O-])cc1
inactive: all assays above

O=C(Oc1ccc(Br)cc1)N1CCN2CCC1CC2
active: [1] 34.9 µM | [2] 33.3 µM | [9] 31.6 µM | [10] 40 µM
inactive: all other assays above

CCN(CC)CCO
inactive: all assays above

CC(C)(C)OOC(=O)c1ccccc1
inactive: all assays above

N#CC(Br)(Br)C(N)=O
inactive: all assays above
